# Results from PubChem BioAssay (NCI).
# Where “and” joins values, the source holds several entries; their conditions need not be identical. Equal entries are not always repeated. About 83,000 compounds went through this panel and 20% of them were active in at least one assay; those are over-represented in the sample as a whole.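 Note: values are percent growth. 100 is the growth of untreated cells, values between 100 and 0 indicate rising inhibition; between -100 and 0 indicates cell death.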 Calls of active or inactive are those of the source. The calls were made as follows: active = growth percent below 10; inactive = the rest.
# System: MDA-MB-468 breast
# Test: NCI-60 one-dose screen, 48 h (100 = growth as untreated, 0 = no growth, -100 = all killed)
# Conditions: 10 µM unless noted
row,SMILES,growth
1,O=C(NCCNc1cc(-c2cn(-c3ccccc3)nc2-c2cccc(O)c2)ccn1)Nc1ccccc1,64.9% (inactive)
2,ON=C(C1CCCCC1)C1CCCCC1,105% (inactive)
3,Cc1ccc(C(=O)Nc2ccc(CN3CCN(C)CC3)c(C(F)(F)F)c2)cc1C#Cc1cnc(N)cc1C#N,-63.8% (active)
4,COc1ccc(-c2nc(SC(C)C)nc(NNC(N)=S)c2C#N)cc1,21.2% (inactive)
5,Cc1nn(-c2ccc(Br)cc2)c2nc3[nH]c(=O)[nH]c(=O)c3nc12,116% (inactive)
6,COc1cc(C2CC(c3ccc(Nc4ccnc5cc(Cl)ccc45)cc3)=NN2c2ccccc2)cc(OC)c1OC (stereo not given),44.6% (inactive)
7,Cc1cn(C2CCCCO2)c(=O)nc1NO (stereo not given),65% (inactive)
8,Cc1cc(O)c(C(C)C)cc1S(=O)(=O)O (tested in a mixture with another compound),91.8% (inactive) and -40.1% (active) and 115% (inactive)
9,Cc1ccc(C(=O)c2ccc(CC(=O)N/N=C/c3ccc(O)cc3O)n2C)cc1,46.8% (inactive)
10,COc1cc(N=Nc2cc(S(=O)(=O)O)cc3cc(S(=O)(=O)O)cc(O)c23)c(C)cc1N=Nc1c(S(=O)(=O)O)cc2cc(Nc3ccccc3)ccc2c1O,115% (inactive)
11,COc1ccc2c(O)c(/C=C3\N=Nc4ccccc43)oc2c1C[C@@H]1CCNC[C@H]1F,74.4% (inactive)
12,O=C(/C=C/c1ccccc1)c1ccc(Nc2nc(NCCO)nc(Nc3ccc(Cl)cc3)n2)cc1,64.5% (inactive)
13,CCN(CC)C(=S)SCCO,94.6% (inactive)
14,N#Cc1ncc(-c2ccc(F)c(F)c2F)c(NC2CCCCCC2)n1,86.1% (inactive)
15,C=CC(=O)Nc1cccc(Oc2nccc(Nc3nnc(C4CC4)s3)n2)c1,102% (inactive)
16,N#CC1=C(N)Oc2c(c(N)nn2-c2ccccc2)C1c1ccc(Cl)cc1Cl (stereo not given),129% (inactive)
17,Cc1ccc(C2CC(c3cccc(Nc4ccncc4)c3)=NN2c2ccccc2)cc1 (stereo not given),-78.5% (active)
18,CCN(CC)CCC(CNc1c(C)cnc2cc(Cl)ccc12)c1ccc(Cl)cc1 (stereo not given),19.3% (inactive)
19,COc1ccc2nc(-c3cc(-c4cc(OC)c(OC)c(OC)c4)n[nH]3)[nH]c2c1,-8.59% (active)
20,COc1cccc(C2=NN3C(C2)c2ccccc2OC3c2ccc(/C=C3\SC(=O)NC3=O)cc2)c1 (stereo not given),102% (inactive)

row,SMILES,growth
1,COc1ccc2nc3ccccc3c(NCc3ccc(Cl)cc3)c2c1,-30.6% (active)
2,O=C(CSc1nc2ccccc2c(=O)n1-c1ccccc1)Nc1cccc(C(=O)/C=C/c2ccccc2)c1,91.3% (inactive)
3,CCCCn1c(-c2ccc(C(=O)O/N=C(\N)c3ccc4c(c3)OCO4)cc2)nc(-c2ccccc2)c1-c1ccccc1,73.8% (inactive)
4,Cc1cc(NCCCNc2ccnc3cc(Cl)ccc23)nc(Nc2ccc(C(=O)N3CCCCC3)cc2)n1,-19% (active)
5,Cc1nn(-c2ccccc2)c2ncnc(N/N=C/c3cccc(O)c3)c12,-0.147% (active)
6,COc1cc(-c2ccc(-c3ccc(C(=N)N)s3)s2)cc(OC)c1OC,23.8% (inactive)
7,CN1CCN(c2ccc(C(=O)Nc3cccc(-c4cn(-c5ccc(S(N)(=O)=O)cc5)nn4)c3)cc2C(F)(F)F)CC1,68.9% (inactive)
8,Cc1ccc(-n2nnnc2N)c(C)c1,115% (inactive)
9,Cc1csc(/N=C(N)/N=C(\N)c2cccc(C#N)c2)n1,101% (inactive)
10,COc1ccc(CN2c3ccccc3Oc3ccccc32)cc1O,6.51% (active)
11,CCCCN(CCCC)C(=N)c1ccnc2ccccc12,117% (inactive)
12,C=C(C)C(=O)Nc1ccc(NC(C)C)cc1,111% (inactive)
13,COc1cc(NCCC2CCCCN2)c2ncccc2c1OC (stereo not given),73.8% (inactive)
14,CCOC(=O)n1ccn(C)c1=S,103% (inactive)
15,O=C(Nc1cccnc1Nc1ccccc1)c1cn(Cc2cccc(Oc3ccccc3)c2)nn1,69.9% (inactive)
16,Cc1cc(N(CCNc2ccnc3cc(Cl)ccc23)Cc2ccc3c(c2)OCO3)nc(N2CCN(C)CC2)n1,-59% (active)
17,CS(=O)c1nccc(-c2c(-c3ccc(F)c(OCCc4ccc(F)cc4)c3)nc3sccn23)n1 (stereo not given),-64.3% (active)
18,CN(C)CCCn1c(=O)c2ccccc2c2cnc3[nH]ccc3c21,-9.4% (active)
19,Cn1cnc2c(N3CCN(C(=O)OCc4ccc5c(Cl)cc(Cl)c(O)c5n4)CC3)nc(Cl)nc21,72.5% (inactive)
20,Cc1cccc(Cl)c1NC(=O)c1ccc2nc(NC(=O)NCCN(C)C)sc2c1,30.6% (inactive)
